Structures are written as SMILES. For part of these data: Potency and affinity values are given separately.

The results in this text go back to ChEMBL document CHEMBL3988442, “University of Dundee, Small-Polar-MMV Screening Library” (2021).

Holding throughout (parameters): scale not given: direction of the effect not stated beside the values
Assay [1] concerns the target Protein translocase subunit SecA (Escherichia coli (strain K12)) (UniProt P10408). Kind of assay: Assay to Identify E. coli SecA ATPase Inhibitors. The format is functional. The following applies: 30 µM.
Assay [2] deals with T1, Ubiquitin-activating enzyme e1, putative (Leishmania donovani (strain BPK282A1)) (UniProt E9BSI1).
T1 sequence (whole entry): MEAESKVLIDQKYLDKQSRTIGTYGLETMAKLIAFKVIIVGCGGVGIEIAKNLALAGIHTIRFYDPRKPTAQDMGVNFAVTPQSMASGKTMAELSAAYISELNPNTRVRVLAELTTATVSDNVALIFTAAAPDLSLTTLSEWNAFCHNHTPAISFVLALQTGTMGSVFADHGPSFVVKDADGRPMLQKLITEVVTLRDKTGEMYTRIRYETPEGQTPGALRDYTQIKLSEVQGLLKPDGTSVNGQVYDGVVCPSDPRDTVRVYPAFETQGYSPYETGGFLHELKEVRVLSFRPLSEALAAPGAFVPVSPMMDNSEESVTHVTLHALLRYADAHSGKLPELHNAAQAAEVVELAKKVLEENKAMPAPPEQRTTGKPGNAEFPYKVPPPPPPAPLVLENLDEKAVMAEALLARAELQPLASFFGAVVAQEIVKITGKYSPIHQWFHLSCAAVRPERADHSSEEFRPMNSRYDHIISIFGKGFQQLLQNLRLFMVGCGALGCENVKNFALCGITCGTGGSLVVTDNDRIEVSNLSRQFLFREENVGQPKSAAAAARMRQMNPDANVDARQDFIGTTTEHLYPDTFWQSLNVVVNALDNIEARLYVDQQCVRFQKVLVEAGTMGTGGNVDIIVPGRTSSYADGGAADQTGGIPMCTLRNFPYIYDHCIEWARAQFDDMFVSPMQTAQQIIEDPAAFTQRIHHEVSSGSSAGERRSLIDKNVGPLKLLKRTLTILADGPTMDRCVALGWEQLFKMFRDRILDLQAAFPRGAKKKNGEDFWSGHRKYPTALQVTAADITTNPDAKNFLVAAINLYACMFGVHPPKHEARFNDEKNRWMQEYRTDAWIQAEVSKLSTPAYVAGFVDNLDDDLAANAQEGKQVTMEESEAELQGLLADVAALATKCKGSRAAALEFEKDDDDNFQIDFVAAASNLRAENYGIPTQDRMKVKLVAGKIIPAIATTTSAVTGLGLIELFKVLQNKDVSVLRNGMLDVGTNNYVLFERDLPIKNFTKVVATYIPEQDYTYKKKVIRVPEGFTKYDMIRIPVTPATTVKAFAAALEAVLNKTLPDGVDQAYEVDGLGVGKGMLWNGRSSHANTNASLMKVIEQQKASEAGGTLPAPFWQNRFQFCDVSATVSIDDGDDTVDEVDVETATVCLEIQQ
Kind of assay: Leishmania donovani Ubiquitin Activating Enzyme (LdE1). The format is functional. The following applies: 30 µM.

For assay [3], the target named is Sialic acid-binding Ig-like lectin 9 (Homo sapiens) (UniProt Q9Y336). As to the kind of experiment: Hs-Siglec9 ALPHAscreen SOP 20170721. The following applies: 10 µM. For orientation: Bead proximity is the source of the signal in Alpha formats.
Chain of Sialic acid-binding Ig-like lectin 9 (Homo sapiens) (Q9Y336 whole entry): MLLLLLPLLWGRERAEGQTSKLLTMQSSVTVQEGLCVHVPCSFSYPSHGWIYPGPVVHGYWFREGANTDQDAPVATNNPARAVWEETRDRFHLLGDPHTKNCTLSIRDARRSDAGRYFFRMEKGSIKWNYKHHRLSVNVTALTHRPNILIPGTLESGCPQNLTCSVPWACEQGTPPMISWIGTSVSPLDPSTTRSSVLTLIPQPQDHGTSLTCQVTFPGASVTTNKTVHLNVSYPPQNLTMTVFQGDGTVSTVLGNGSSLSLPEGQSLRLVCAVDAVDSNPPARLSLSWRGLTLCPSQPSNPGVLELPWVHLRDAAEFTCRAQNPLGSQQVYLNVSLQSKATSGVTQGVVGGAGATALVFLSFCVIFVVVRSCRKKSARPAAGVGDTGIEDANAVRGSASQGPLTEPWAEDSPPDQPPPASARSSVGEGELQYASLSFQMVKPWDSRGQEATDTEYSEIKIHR
The next assay relates to Trypanosoma cruzi. As to the kind of experiment: Trypanosoma cruzi phosphomannomutase and mannose-1-phosphate guanylyltransferase assay. It is filed as functional. The following applies: 10 µM.
Assay [4] addresses T2, Arginase-2, mitochondrial (Homo sapiens) (UniProt P78540).
T2 sequence (whole entry): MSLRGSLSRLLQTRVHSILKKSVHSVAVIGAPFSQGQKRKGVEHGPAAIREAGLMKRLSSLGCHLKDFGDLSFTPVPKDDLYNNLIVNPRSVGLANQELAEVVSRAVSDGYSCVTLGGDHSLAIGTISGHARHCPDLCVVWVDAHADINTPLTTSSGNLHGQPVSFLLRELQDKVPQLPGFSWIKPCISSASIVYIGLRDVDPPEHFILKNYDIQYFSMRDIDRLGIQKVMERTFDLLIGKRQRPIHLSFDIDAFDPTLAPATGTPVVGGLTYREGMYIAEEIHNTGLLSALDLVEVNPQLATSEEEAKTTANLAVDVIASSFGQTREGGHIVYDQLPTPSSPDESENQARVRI
As to the kind of experiment: in vitro enzyme assay to detect the production of urea directly proportional to the activity of Arginase II. Further: in the data most compounds retested in dose-response had high values. The format is functional. The following applies: 33.3 µM.

Assay [5] has as its target T3, Proteasome subunit beta (Trypanosoma cruzi) (UniProt O96673).
T3 sequence (whole entry): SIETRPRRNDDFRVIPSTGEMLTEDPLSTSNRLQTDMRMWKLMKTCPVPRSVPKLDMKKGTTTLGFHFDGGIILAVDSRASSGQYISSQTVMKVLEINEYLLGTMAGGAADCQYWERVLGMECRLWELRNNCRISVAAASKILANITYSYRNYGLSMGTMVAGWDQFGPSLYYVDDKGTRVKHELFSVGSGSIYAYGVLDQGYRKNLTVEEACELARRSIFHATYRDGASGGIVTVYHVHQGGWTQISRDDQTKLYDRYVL
As to the kind of experiment: Trypanosoma cruzi proteasome chymotrypsin-like activity (TcProtChymo) assay. Further: in the data most compounds retested in dose-response had high values. The following applies: 9.37 µM. It is filed as functional.

The species entered for another assay is Homo sapiens. As to the kind of experiment: To identify inhibition of the IFN signalling (Jak-Stat) pathway via expression of an eGFP reporter gene under the control of an IFN-stimulated response element (ISRE) containing MxA promoter. It is filed as functional. The following applies: 30 µM. For orientation: A reporter such as luciferase makes a cellular process visible.

Assay [6] has as its target T4, Tyrosyl-tRNA synthetase, putative (Trypanosoma cruzi (strain CL Brener)) (UniProt Q4DSP6).
T4 sequence (whole entry): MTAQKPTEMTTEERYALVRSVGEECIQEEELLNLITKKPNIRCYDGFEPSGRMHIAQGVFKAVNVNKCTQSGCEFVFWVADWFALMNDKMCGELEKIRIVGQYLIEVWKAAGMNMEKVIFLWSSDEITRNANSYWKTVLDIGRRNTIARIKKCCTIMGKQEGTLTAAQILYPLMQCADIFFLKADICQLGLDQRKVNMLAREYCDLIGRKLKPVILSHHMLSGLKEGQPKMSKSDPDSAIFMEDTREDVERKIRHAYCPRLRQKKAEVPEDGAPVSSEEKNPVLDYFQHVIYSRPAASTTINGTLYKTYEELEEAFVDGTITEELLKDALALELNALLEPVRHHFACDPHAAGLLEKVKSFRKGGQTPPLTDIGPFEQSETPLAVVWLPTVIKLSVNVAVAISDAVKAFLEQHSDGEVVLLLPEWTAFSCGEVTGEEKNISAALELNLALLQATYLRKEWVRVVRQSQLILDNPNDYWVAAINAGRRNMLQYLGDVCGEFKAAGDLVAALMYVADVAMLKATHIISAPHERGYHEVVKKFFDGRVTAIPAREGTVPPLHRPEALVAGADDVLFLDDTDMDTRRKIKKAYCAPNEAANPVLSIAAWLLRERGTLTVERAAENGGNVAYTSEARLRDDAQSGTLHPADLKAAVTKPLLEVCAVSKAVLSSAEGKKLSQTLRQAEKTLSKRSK
As to the kind of experiment: Trypanosoma cruzi tyrosyl tRNA synthetase (TcYRS) _High Tyrosine SOP. Further: in the data most compounds retested in dose-response had high values. The following applies: 30 µM. It is filed as functional.

Assay [7] deals with T4, Tyrosyl-tRNA synthetase, putative (Trypanosoma cruzi (strain CL Brener)). As to the kind of experiment: Trypanosoma cruzi tyrosyl tRNA synthetase (TcYRS) SOP. The format is functional. The following applies: 30 µM.
Assay [8] concerns the target Chromo domain-containing protein 1 (Saccharomyces cerevisiae (strain ATCC 204508 / S288c) (Baker's yeast)) (UniProt P32657). Kind of assay: ScCHD-1 Enzyme Inhibition Assay. Further: in the data most compounds retested in dose-response had high values. The format is functional. The following applies: 30 µM.

Chain of Protein translocase subunit SecA (Escherichia coli (strain K12)) (P10408 whole entry): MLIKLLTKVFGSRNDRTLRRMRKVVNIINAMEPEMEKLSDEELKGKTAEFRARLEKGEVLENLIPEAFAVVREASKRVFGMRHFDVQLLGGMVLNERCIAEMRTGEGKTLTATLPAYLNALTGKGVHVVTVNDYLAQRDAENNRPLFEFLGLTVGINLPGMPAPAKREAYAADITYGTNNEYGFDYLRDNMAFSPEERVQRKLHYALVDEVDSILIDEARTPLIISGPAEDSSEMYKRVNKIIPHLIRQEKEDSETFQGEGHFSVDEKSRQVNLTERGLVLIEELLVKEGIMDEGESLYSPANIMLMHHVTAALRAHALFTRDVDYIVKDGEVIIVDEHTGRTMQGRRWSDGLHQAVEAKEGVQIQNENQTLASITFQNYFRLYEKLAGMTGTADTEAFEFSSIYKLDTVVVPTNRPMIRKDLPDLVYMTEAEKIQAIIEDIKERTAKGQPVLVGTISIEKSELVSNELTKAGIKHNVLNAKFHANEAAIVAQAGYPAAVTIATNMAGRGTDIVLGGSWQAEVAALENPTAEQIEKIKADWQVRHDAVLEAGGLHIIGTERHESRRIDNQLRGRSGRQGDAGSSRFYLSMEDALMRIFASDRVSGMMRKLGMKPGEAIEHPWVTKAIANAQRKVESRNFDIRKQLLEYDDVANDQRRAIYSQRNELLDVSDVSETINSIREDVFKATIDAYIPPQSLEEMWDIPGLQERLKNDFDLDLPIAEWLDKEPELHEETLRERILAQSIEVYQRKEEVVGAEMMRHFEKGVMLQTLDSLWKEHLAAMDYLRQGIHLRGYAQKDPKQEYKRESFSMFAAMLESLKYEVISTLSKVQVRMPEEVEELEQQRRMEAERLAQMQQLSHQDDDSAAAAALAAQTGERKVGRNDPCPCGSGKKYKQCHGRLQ
Chain of Chromo domain-containing protein 1 (Saccharomyces cerevisiae (strain ATCC 204508 / S288c) (Baker's yeast)) (P32657 whole entry, the tested form may be a part): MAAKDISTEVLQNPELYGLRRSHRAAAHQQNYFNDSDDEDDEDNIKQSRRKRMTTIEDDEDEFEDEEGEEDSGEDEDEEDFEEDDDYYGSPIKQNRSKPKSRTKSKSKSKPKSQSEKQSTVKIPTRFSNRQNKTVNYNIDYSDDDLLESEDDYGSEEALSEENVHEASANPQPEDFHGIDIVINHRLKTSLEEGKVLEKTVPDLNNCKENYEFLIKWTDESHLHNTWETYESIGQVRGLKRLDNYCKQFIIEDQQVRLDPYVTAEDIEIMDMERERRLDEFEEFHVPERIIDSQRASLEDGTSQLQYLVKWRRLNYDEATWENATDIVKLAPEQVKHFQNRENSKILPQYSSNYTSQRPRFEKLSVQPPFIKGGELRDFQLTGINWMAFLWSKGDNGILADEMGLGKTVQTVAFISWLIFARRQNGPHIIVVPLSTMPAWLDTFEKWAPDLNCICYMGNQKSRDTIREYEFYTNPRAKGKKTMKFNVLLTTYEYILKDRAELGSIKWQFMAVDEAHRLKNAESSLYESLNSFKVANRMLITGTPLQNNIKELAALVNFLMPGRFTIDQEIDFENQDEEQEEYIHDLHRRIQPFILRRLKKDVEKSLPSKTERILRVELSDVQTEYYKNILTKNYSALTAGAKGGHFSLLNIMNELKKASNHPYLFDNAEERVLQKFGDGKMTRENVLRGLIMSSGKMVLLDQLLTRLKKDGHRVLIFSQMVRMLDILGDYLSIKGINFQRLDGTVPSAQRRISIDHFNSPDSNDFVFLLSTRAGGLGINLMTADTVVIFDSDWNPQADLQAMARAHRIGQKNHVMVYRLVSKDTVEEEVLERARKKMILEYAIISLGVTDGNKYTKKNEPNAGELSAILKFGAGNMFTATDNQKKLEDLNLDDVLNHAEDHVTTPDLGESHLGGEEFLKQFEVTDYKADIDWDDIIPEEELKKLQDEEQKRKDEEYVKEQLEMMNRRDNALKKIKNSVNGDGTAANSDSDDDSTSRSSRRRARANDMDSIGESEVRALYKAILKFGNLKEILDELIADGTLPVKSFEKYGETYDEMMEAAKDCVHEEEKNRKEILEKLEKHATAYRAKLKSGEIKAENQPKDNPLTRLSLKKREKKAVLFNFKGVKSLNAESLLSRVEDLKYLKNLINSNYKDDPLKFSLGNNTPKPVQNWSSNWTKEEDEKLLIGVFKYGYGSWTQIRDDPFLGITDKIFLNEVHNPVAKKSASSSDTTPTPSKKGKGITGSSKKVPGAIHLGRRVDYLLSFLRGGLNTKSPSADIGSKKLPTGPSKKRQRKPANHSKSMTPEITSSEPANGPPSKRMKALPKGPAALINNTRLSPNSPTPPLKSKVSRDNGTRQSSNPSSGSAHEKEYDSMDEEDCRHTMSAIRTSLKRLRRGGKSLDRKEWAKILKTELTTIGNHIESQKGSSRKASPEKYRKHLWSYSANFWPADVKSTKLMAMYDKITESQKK

As to `Cc1ccc(-c2cc(CN3CCOC(Cn4cncn4)C3)on2)cc1` (stereo not given), the Percent Effect in assay [1] is -2.91%; in assay [2], 5.2%; in [3], 4.78%; in the assay with Trypanosoma cruzi, -0.56%; in assay [4], -1.43%; in [5], 1.4%. Besides, the Percent Effect in the assay filed under Homo sapiens is 12.8%; in [6], 10.8%; in [7], 18.8%; in [8], -5.72%.
For the compound `CC(C)n1ccnc1CN1CCCN(C(=O)c2cc(Cl)c[nH]2)CC1`, the Percent Effect was -0.854% in assay [1]; 10.3% in assay [2]; -9.31% in assay [3]; -3.1% in the assay on Trypanosoma cruzi; 11.5% in [4]; 16.1% in assay [5]. Moreover, the Percent Effect in the assay filed under Homo sapiens was 10.8%; in assay [6], 6.22%; in assay [7], 18.1%; in assay [8], -3.25%.
As for `O=C1NCCN(CC2CC2)C12CCN(Cc1ccco1)CC2`, the Percent Effect was -2.83% in [1]; 9.09% in [2]; -15.9% in assay [3]; -9.45% with Trypanosoma cruzi; 2.83% in assay [4]; 18.8% in assay [5]. The Percent Effect in the assay listed under Homo sapiens is 10.4%; in [6], 2.63%; in [7] it was -2.56%; in assay [8], -3.23%.
Regarding `COC(=O)c1cccn1C1CCN(CC(=O)NC2CCCCC2)CC1`, the Percent Effect is -0.883% in assay [1]; 15.6% in [2]; 8.78% in assay [3]; -1.31% in the assay on Trypanosoma cruzi; 3.07% in [4]; 13.5% in [5]. The Percent Effect in the assay listed under Homo sapiens was 2.4%; in assay [6] it was 9.8%; in [7], 21.2%; in assay [8], -5.06%.
On to `CCN1CCN(C(=O)NCCOc2ccc3c(c2)OCO3)CC1`, for which the Percent Effect in [1] was -3.49%; in assay [2] it was 20.8%; in assay [3], 7.69%; in the assay on Trypanosoma cruzi, -3.92%; in assay [4], 1.84%; in assay [5] it was 12.6%. The Percent Effect is -5.27% in the assay filed under Homo sapiens, 2.94% in assay [6], 16.5% in assay [7] and -6.7% in assay [8].
As to `COCCN1C[C@@H]2CN(C(=O)[C@H]3CCCO3)C[C@@H]2C1=O`, the Percent Effect was 0.0627% in assay [1]; 16.9% in [2]; -1.76% in assay [3]; -6.38% in the assay on Trypanosoma cruzi; 3.65% in [4]; 24.5% in [5]. The Percent Effect in the assay listed under Homo sapiens is 7.75%; in assay [6], 7.73%; in assay [7], 12.5%; in assay [8], -7.63%.
`Cc1ccc(C(=O)N2C[C@H]3CCC[C@@]3(COCc3cccnc3)C2)s1`: the Percent Effect is -4.31% in assay [1]; 6.49% in assay [2]; -5.03% in [3]; -4.38% with Trypanosoma cruzi; 1.22% in assay [4]; 15.4% in assay [5]. Besides, the Percent Effect in the assay filed under Homo sapiens was 3.36%; in assay [6], 5.79%; in assay [7] it was 5.13%; in assay [8], 5.28%.
`CCC1CN(C(=O)c2ccccc2N2CCCC2)CCN1C(C)C` (stereo not given): the Percent Effect in [1] was -7.26%; in assay [2], 5.41%; in assay [3], -0.153%; in the assay with Trypanosoma cruzi, -4.75%; in assay [4], -5.94%; in assay [5], 5.31%. In addition, the Percent Effect in the assay filed under Homo sapiens is -3.97%; in assay [6], 3.72%; in assay [7] it was -7.32%; in [8], -5.34%.
For `O=C(c1cc(C2CC2)[nH]n1)N1CCCC(n2cncn2)C1` (stereo not given), the Percent Effect in assay [1] is -2.3%; in assay [2], 7.69%; in assay [3], -12.5%; with Trypanosoma cruzi, 4.6%; in assay [4], 1.23%; in [5], 8.11%. The Percent Effect is -13.2% in the assay listed under Homo sapiens, 2.39% in assay [6], 10.8% in assay [7] and -2.79% in assay [8].
As for `O=C(NCC1CC1)C1=NOC2(CCN(S(=O)(=O)c3cccs3)C2)C1` (stereo not given), the Percent Effect in [1] is -2.62%; in assay [2], -3.9%; in assay [3], 6.57%; in the assay with Trypanosoma cruzi it was -1.85%; in assay [4], -3.64%; in assay [5] it was 3.79%. The Percent Effect in the assay filed under Homo sapiens was -1.32%; in assay [6], -0.526%; in assay [7] it was -2.56%; in assay [8] it was 0.639%.
On to `CCN(CC)C(=O)C(c1ccccc1)N1CCn2c(C)nnc2C1` (stereo not given), for which the Percent Effect was -4.22% in [1]; 17.9% in assay [2]; 9.65% in assay [3]; 7.61% in the assay on Trypanosoma cruzi; 0.82% in assay [4]; 8.45% in assay [5]. Also, the Percent Effect is 10.3% in the assay listed under Homo sapiens, 7.18% in [6], 22.9% in assay [7] and -4.71% in [8].
As for `CNC(=O)c1cc(S(=O)(=O)C(C)C)cs1`, the Percent Effect in assay [1] came to 0.159%; in [2], 19.5%; in [3] it was 28.2%; in the assay with Trypanosoma cruzi, 3.75%; in [4], 3.2%; in assay [5], 13.7%. Further, the Percent Effect is -6.32% in the assay listed under Homo sapiens, 6.76% in assay [6], 20% in assay [7] and -10.6% in [8].
